Where “and” joins values, the source holds several entries; their conditions need not be identical. Identical values can stand only once. Where a structure was tested more than once in an assay, its records may differ in their call. Calls of active or inactive are those of the source. Rule for the calls: active = hit-call score of the fitted dose curve at least 0.9, where 1 is the maximum; inactive = score below 0.9.
What was measured:
[1] = ATG_GLI_CIS: Attagene CIS-FACTORIAL HepG2 Assay for human Zinc Finger Protein GLI1 (AID 2282945); conditions: HepG2, Attagene cis-factorial reporter mRNA, GLI element; actives raise or lower the signal
Summary of the method: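 Transiently transfected HepG2 cells report endogenous transcription factor activity via cis-element-driven reporter units. After 24 h compound exposure, reporter mRNA was measured by RT-PCR with capillary electrophoresis; bidirectional fitting against DMSO baseline.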

[2] = molecular target: Bile acid receptor (Homo sapiens) (UniProt Q96RI1); assay: ATG_IR1_CIS: Attagene CIS-FACTORIAL HepG2 Assay for human Nuclear Receptor Subfamily 1 Group H Member 4 (NR1H4), IR1 submotif (AID 2282946); conditions: IR1 reporter transcription, actives raise or lower the signal
Summary of the method: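 HepG2 cells transiently transfected with multiple cis-promoter-driven reporter units to measure endogenous transcription factor activity; 24 h exposure. Reporter mRNA read by RT-PCR, FAM labelling, HpaI digestion and capillary electrophoresis. Bidirectional fit versus DMSO.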

[3] = ATG_GRE_CIS: Attagene CIS-FACTORIAL HepG2 Assay for human Glucocorticoid Response Elements (GRE) (AID 2282947); conditions: HepG2 GRE cis-reporter, Attagene multiplex mRNA; actives raise or lower the signal
Summary of the method: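 Endogenous transcription factor activity is read through cis-element reporter constructs transiently transfected into HepG2 cells. After 24 h treatment, labelled RT-PCR products are resolved by capillary electrophoresis; DMSO sets baseline for bidirectional curve fitting.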

[4] = ATG_ISRE_CIS: Attagene CIS-FACTORIAL HepG2 Assay for human Interferon Regulatory Factor 1 (IRF1) binding to an Interferon-Stimulated Response Element (ISRE) (AID 2282948); conditions: HepG2 ISRE cis-reporter (Attagene), mRNA transcription readout; actives raise or lower the signal
Summary of the method: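 Transfected HepG2 (multiple reporter transcription units, cis elements) dosed 24 h. RNA → oligo(dT) RT → PCR → 6-FAM primer extension → HpaI → CE. DMSO = negative control/baseline.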

[5] = ATG_M_32_CIS: Attagene CIS-FACTORIAL HepG2 Assay for M32 Transcription Factor (Internal Marker) (AID 2282949); conditions: HepG2 Attagene cis-factorial M32 reporter, mRNA; actives raise or lower the signal;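 note: background control marker of the multiplexed CIS panel rather than a real target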
Summary of the method: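 Following 24 h chemical exposure of HepG2 cells transiently expressing cis-promoter reporter constructs, reporter transcript levels were determined by RT-PCR with fluorescent labelling and capillary electrophoresis, then fitted bidirectionally against DMSO.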

[6] = ATG_M_06_CIS: Attagene CIS-FACTORIAL HepG2 Assay for M06 Transcription Factor (Internal Marker) (AID 2282950); conditions: HepG2 Attagene CIS-FACTORIAL M06 internal marker reporter; actives raise or lower the signal
Summary of the method: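 Serves as a background control readout. Transfected HepG2 exposed to compounds for 24 h, then reporter transcripts quantified by fluorescent RT-PCR and capillary electrophoresis. Both directions fitted against DMSO baseline.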

[7] = molecular target: Hypoxia-inducible factor 1-alpha (Homo sapiens) (UniProt Q16665); assay: ATG_HIF1a_CIS: Attagene CIS-FACTORIAL HepG2 Assay for human Hypoxia Inducible Factor 1 (HIF1A) (AID 2282951); conditions: HepG2 Attagene cis-factorial HIF1a reporter transcription; actives raise or lower the signal
Summary of the method: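 Measures endogenous transcription-factor activity through cis-regulated reporter mRNA in HepG2. Cells dosed 24 h; transcripts quantified by RT-PCR with 6-FAM-labelled products separated by capillary electrophoresis; DMSO serves as negative control.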

[8] = molecular target: Hepatocyte nuclear factor 6 (Homo sapiens) (UniProt Q9UBC0); assay: ATG_HNF6_CIS: Attagene CIS-FACTORIAL HepG2 Assay for human Hepatocyte Nuclear Factor 6 (HNF6) (AID 2282952); conditions: HepG2 Attagene cis-factorial HNF6 reporter transcription; actives raise or lower the signal
Summary of the method: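 Transiently transfected HepG2 cells expressing cis-regulated reporter transcription units were exposed to chemical for 24 h in a 24-well format. Reporter transcript abundance was determined by fluorescence capillary electrophoresis.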

[9] = molecular target: Heat shock factor protein 1 (Homo sapiens) (UniProt Q00613); assay: ATG_HSE_CIS: Attagene CIS-FACTORIAL HepG2 Assay for human Heat Shock Transcription Factor 1 (HSE) (AID 2282953); conditions: HepG2 HSE cis-reporter, Attagene RNA transcription; actives raise or lower the signal
Summary of the method: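 Endogenous transcription factor activity in transiently transfected HepG2, read as reporter mRNA by RT-PCR with fluorescent capillary electrophoresis after 24 h. Gain or loss of signal fitted versus DMSO baseline.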

[10] = ATG_MRE_CIS: Attagene CIS-FACTORIAL HepG2 Assay for human Metal Responsive Element (MRE) (AID 2282954); conditions: HepG2 MRE cis-reporter transcription, Attagene multiplex; actives raise or lower the signal
Summary of the method: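 Fluorescent reporter fragments separated by capillary electrophoresis give mRNA induction for the MRE unit after 24 h treatment of transfected HepG2 cells. Endogenous transcription-factor activity is read; DMSO serves as negative control and baseline.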

Measured: AC50

Chain of Hepatocyte nuclear factor 6 (Homo sapiens) (Q9UBC0 whole entry, looked up): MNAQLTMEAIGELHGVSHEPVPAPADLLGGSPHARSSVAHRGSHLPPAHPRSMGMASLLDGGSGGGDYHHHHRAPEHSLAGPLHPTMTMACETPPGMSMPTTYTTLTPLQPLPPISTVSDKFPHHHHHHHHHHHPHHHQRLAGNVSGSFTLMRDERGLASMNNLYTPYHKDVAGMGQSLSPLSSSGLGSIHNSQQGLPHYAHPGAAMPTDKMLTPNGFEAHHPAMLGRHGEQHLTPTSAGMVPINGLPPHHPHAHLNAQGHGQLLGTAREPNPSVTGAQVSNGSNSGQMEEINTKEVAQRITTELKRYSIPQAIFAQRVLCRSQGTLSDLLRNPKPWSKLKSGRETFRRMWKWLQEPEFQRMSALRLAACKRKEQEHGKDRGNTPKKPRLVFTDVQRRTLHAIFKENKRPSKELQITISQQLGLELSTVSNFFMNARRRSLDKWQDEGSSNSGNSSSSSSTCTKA
Chain of Hypoxia-inducible factor 1-alpha (Homo sapiens) (Q16665 whole entry, looked up): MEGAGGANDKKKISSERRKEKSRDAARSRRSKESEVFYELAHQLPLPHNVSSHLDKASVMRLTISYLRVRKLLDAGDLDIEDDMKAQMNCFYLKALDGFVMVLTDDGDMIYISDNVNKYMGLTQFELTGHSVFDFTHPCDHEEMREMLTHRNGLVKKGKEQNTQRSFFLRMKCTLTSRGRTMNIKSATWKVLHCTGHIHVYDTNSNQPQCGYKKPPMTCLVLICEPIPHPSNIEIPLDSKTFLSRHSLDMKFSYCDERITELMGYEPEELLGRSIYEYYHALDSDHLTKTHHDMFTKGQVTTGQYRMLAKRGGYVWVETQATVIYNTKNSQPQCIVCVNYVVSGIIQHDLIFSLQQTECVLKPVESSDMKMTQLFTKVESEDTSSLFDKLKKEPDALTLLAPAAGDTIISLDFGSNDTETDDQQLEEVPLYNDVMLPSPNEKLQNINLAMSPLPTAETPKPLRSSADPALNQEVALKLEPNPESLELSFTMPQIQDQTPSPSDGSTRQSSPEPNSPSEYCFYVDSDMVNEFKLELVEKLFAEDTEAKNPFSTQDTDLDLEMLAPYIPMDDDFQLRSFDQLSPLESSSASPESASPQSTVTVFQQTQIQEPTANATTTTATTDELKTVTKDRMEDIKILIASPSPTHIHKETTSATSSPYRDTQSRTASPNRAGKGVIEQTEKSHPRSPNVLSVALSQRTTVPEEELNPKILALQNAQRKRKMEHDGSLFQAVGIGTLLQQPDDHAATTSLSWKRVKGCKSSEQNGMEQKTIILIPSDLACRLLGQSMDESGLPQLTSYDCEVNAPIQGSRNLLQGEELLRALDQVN
Chain of Bile acid receptor (Homo sapiens) (Q96RI1 whole entry, looked up): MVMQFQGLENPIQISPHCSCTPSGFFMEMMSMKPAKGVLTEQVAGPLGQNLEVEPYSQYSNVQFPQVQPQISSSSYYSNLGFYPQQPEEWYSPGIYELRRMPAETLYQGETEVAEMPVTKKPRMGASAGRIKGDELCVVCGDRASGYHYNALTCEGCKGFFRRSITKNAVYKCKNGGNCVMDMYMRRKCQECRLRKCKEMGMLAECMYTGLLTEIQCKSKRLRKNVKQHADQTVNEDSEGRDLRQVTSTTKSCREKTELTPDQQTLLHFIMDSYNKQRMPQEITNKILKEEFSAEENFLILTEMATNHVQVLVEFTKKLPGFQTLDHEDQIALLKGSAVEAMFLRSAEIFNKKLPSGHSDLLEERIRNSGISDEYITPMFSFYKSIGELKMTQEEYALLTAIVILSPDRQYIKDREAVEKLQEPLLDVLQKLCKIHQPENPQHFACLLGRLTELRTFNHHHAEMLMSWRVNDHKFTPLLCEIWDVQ
Chain of Heat shock factor protein 1 (Homo sapiens) (Q00613 whole entry, looked up): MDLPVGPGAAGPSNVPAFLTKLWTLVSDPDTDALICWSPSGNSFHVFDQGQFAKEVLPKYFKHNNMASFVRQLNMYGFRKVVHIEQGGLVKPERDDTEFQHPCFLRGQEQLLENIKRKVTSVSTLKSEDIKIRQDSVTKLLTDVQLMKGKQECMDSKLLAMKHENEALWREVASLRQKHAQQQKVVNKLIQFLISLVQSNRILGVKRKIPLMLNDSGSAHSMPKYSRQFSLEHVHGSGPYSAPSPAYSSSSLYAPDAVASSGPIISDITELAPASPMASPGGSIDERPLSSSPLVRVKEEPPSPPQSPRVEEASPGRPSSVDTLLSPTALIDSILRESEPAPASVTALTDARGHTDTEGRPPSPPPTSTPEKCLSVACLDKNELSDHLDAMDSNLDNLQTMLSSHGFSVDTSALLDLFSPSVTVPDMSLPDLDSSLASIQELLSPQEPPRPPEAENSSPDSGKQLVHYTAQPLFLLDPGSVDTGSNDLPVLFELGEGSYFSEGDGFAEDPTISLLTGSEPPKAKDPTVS

CCCOc1sc(C(=O)N2CCC(c3cc(CN)ccc3F)CC2)c(C)c1Br
active: [2] 1.12 µM | [7] 3.7 µM
inactive: all other assays above

CC(C)(C)c1cccc(C(C)(C)C)c1O
active: [4] 162 µM | [7] 173 µM | [10] 158 µM
inactive: all other assays above

OC1CCCCC1
not listed: [2]
inactive: all other assays above

COC(=O)CCCCC(=O)OC
inactive: all assays above

CCC(C)(C)C1CCC(O)CC1 (configuration not stated)
not listed: [2] | [3]
inactive: all other assays above

FC(F)(I)C(F)(F)C(F)(F)C(F)(F)C(F)(F)C(F)(F)I
active: [3] 18.1 µM
inactive: all other assays above

CCCCCCCCCCCCCCCS(=O)(=O)Oc1ccccc1
inactive: all assays above

O=C1OC2(c3ccccc31)c1cc(Br)c(O)c(Br)c1Oc1c2cc(Br)c(O)c1Br
active: [10] 76.3 µM
inactive: [1] | [2] | [3] | [4] | [5] | [6] | [7] | [8] | [9] | [10]

ClC1=C(Cl)C(Cl)(Cl)C(Cl)=C1Cl
inactive: [3] | [5] | [6] | [7] | [8]
active: [1] 11.1 µM and 6.27 µM | [4] 14.6 µM and 11.1 µM | [8] 8.06 µM | [9] 8.88 µM and 5.39 µM | [10] 20.2 µM and 6.9 µM

CC(C)CCCCCCOC(=O)CCCCC(=O)OCCCCCCC(C)C
inactive: all assays above

O=C(O)c1ccccc1C(c1ccc(O)cc1)c1ccc(O)cc1
not listed: [2]
inactive: all other assays above

CC(O)CO (configuration not stated)
inactive: all assays above

CC(O)C(=O)O (configuration not stated)
not listed: [3]
inactive: all other assays above

CN1CCC[C@H]1c1cccnc1
inactive: [1] | [4] | [5] | [6] | [8] | [10]

O=[N+]([O-])c1ccc(O)cc1
inactive: [1] | [4] | [5] | [6] | [7] | [8] | [9] | [10]
active: [7] 151 µM

NC(=O)N(O)[C@@H]1C=C[C@H](Oc2cccc(Oc3ccc(F)cc3)c2)C1
active: [9] 52.8 µM | [10] 33 µM
inactive: all other assays above

CCCCCCC(=O)O
inactive: all assays above

COc1ccc([N+](=O)[O-])cc1N
inactive: all assays above

CC1=C(/C=C/C(C)=C/C=C/C(C)=C/C(=O)O)C(C)(C)CCC1
active: [4] 54.4 µM and 106 µM | [9] 50.5 µM and 93 µM | [10] 39.7 µM and 55 µM
not listed: [2] | [7]
inactive: all other assays above

COCC(C)O (configuration not stated)
not listed: [2] | [9]
inactive: all other assays above

Cc1ccc(S(=O)(=O)O)c(C)c1
not listed: [2]
inactive: all other assays above

CN1CCN(c2ccccc2/C=C2\SCCN(c3ccc(Cl)c(Cl)c3)C2=O)CC1
inactive: all assays above

Cc1cc(C)c(O)c(C)c1
inactive: all assays above

C[C@@H]1C[C@H]2[C@@H]3CCC4=CC(=O)C=C[C@]4(C)[C@@]3(F)[C@@H](O)C[C@]2(C)[C@@]1(O)C(=O)COP(=O)(O)O
active: [3] 77.6 nM [middle of 4 runs]
not listed: [2]
inactive: all other assays above

CCOC(=O)CC(O)(CC(=O)OCC)C(=O)OCC
not listed: [2]
inactive: all other assays above

CCc1ccc(CCOc2ccc(CC3SC(=O)NC3=O)cc2)nc1 (configuration not stated)
not listed: [2]
inactive: all other assays above

O=C(OCCOCCOC(=O)c1ccccc1)c1ccccc1
inactive: all assays above

CCCCCCCC(=O)O
not listed: [2]
inactive: all other assays above

CCCCCCCCC(=O)O
not listed: [2]
inactive: all other assays above

CCCCC[C@H](O)CC(=O)CCc1ccc(O)c(OC)c1
active: [2] 149 µM
inactive: all other assays above

CC(=O)NC1(c2cccc(F)c2)CCN(CC[C@@]2(c3ccc(Cl)c(Cl)c3)CN(c3ccccc3)C(=O)CO2)CC1
active: [1] 50.7 µM | [7] 8.61 µM | [9] 51.6 µM | [10] 45.5 µM
inactive: all other assays above

CCCCC(CC)COC(=O)CCCCC(=O)OCC(CC)CCCC (configuration not stated)
inactive: all assays above

C#C[C@]1(O)CC[C@H]2[C@@H]3CCC4=CC(=O)CC[C@@H]4[C@H]3CC[C@@]21C
not listed: [2] | [7] | [8]
inactive: all other assays above

CCN(CC)CCNc1ccc(CNC=O)c2sc3ccc(OC)cc3c(=O)c12
active: [2] 1.19 µM | [3] 1.85 µM | [7] 0.515 µM | [8] 0.947 µM | [9] 1.85 µM
inactive: [1] | [4] | [5] | [6] | [10]

O=C(/C=C/c1ccc(O)cc1)CC(=O)/C=C/c1ccc(O)cc1
active: [2] 29 µM | [4] 8.84 µM | [9] 20.3 µM | [10] 10.8 µM
inactive: all other assays above

COc1cc(CCC(=O)CC(=O)CCc2ccc(O)c(OC)c2)ccc1O
active: [10] 76.4 µM
inactive: all other assays above

c1ccc2c(c1)Cc1ccccc1-2
inactive: all assays above

CN(C)C=O
not listed: [3]
inactive: all other assays above
